According to PubChem BioAssay:
Activity calls are given as the source filed them. Unless noted, the rule behind the calls is not given here.

Assays:
[1] = resazurin metabolic signal in HepG2 cells – cell-based, resazurin fluorescence, 24 h, PK04 Diversity Set, profiling panel (AID 1172); details: HepG2 viability, higher = more signal; note: test concentration not given here
[2] = budding yeast growth changes without added modifier – OD600, strain BY4716, 24 h, basal condition, primary screen (AID 1173); details: S. cerevisiae BY4716 growth, OD600, 24 h; higher = more signal, called active from +8 up or from −8 down
[3] = viability profiling in MM1S myeloma cells – cell-based, resazurin fluorescence, basal, 24 h, PK04 Diversity Set, profiling panel (AID 1174); details: higher = more signal, called active from +8 up or from −8 down;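 note: MM1S multiple myeloma cell line; test concentration not given here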
[4] = molecular target: Dihydroorotate dehydrogenase (quinone), mitochondrial (Plasmodium falciparum (isolate 3D7)) (UniProt Q08210); assay: inhibition of P. falciparum DHODH – biochemical, C-terminal His tag, absorbance 600 nm, primary screen (AID 1175); details: PfDHODH enzyme, DCIP absorbance 600 nm; higher = more signal, called active from +8 up or from −8 down;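 note: recombinant parasite enzyme with a five histidine tag at its C terminus; test concentration not given here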
Sequence of Dihydroorotate dehydrogenase (quinone), mitochondrial (Plasmodium falciparum (isolate 3D7)) (Q08210 whole entry, looked up): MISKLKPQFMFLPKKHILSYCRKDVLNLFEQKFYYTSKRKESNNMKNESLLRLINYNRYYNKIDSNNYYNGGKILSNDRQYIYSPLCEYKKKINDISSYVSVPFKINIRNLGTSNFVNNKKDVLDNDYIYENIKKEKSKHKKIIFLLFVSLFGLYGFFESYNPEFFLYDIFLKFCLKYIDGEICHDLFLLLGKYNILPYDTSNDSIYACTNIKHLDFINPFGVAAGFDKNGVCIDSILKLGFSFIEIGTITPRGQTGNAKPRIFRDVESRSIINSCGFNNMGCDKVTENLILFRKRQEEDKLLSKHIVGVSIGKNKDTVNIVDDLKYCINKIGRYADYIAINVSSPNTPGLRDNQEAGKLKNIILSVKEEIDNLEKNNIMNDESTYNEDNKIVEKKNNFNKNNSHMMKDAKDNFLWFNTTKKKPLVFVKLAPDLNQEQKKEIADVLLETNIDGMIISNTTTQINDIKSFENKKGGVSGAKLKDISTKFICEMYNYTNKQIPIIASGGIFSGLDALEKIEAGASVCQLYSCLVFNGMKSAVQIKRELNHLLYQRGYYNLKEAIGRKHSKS

[5] = inhibition of PAO1 biofilm formation – strain PAO1, LB-PBS medium, absorbance 600 nm, primary screen (AID 1176); note: test concentration not given here; details: P. aeruginosa PAO1 growth/biofilm, A600, 12 h; higher = more signal
[6] = growth modulation of vineyard yeast isolate – strain RM11-1a, OD600, basal, 24 h, primary screen (AID 1177);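 note: cultures grown under basal conditions with no added stressor; test concentration not given here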; details: S. cerevisiae RM11-1a growth, OD600, 24 h; higher = more signal, called active from +8 up or from −8 down
[7] = growth of efflux-deficient E. coli DRC39 – strain DRC39, OD650, 24 h, E. coli filamentation inducers, primary screen (AID 1178);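 note: growth measured as culture turbidity by optical density at 650 nm; test concentration not given here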; details: E. coli DRC39 acrAB, higher = more signal, called active from +8 up or from −8 down
[8] = growth of efflux-deficient E. coli DRC39 – strain DRC39, OD650, 48 h, E. coli filamentation inducers, primary screen (AID 1179);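 note: screen aims at cell division blockers that make cells filament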; details: E. coli DRC39 delta-acrAB growth, higher = more signal, called active from +8 up or from −8 down
[9] = viability profiling in RPMI8226 myeloma cells – cell-based, resazurin fluorescence, basal, 24 h, PK04 Diversity Set, profiling panel (AID 1180); details: higher = more signal;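 note: RPMI8826 multiple myeloma cell line at 5000 cells per well; test concentration not given here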
[10] = molecular target: E3 ubiquitin-protein ligase XIAP (Homo sapiens) (UniProt P98170); assay: small molecules binding XIAP protein – biophysical, small-molecule microarray, fluorescence 635 nm, primary screen (AID 1181); details: higher = more signal;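 note: score merges 667 nm emission and signal to noise over triplicate slides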
Sequence of E3 ubiquitin-protein ligase XIAP (Homo sapiens) (P98170 whole entry, looked up): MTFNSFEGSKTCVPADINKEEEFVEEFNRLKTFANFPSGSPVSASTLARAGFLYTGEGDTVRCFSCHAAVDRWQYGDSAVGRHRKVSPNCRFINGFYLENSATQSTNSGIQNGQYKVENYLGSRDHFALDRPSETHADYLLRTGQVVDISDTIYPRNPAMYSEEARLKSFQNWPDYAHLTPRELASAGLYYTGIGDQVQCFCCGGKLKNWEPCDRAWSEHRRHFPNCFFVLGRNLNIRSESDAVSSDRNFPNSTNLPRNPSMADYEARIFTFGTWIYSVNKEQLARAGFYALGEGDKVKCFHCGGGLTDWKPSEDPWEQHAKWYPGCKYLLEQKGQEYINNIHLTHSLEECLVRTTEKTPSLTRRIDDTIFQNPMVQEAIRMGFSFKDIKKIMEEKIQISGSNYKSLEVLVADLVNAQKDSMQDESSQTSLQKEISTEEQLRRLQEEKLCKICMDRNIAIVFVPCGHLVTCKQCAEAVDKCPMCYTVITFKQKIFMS

Compound	z-score [1]	z-score [2]	z-score [3]	composite z-score [4]	z-score [5]	z-score [6]	z-score [7]	z-score [8]	z-score [9]	composite z-score [10]
CC(C)=CCCC(C)=CCON=C1C[C@@H](O)[C@@H](O)[C@@H]2[C@@H]3C(=O)N(C[C@@H]4CCCO4)C(=O)[C@@H]3CC[C@H]12	0.164	-1.72 (inactive)	-0.58 (inactive)	0.0911 (inactive)	0.295 (inactive)	1.8 (inactive)	-0.169 (inactive)	-0.543 (inactive)	-0.251	-0.217
COC(=O)CC=C[C@@H](C)[C@H](OCc1cccc(-c2ccccc2)c1)C1CCCCC1	-0.307	-0.0348 (inactive)	0.45 (inactive)	-3.69 (inactive)	-0.409 (inactive)	1.82 (inactive)	-0.933 (inactive)	-0.661 (inactive)	0.403	-0.267
COC(=O)CC=C[C@@H](C)[C@@H]1C=C[C@H](O)[C@@H](CO)O1	-0.118	0.626 (inactive)	-3.24 (inactive)	0.35 (inactive)	0.274 (inactive)	0.86 (inactive)	0.439 (inactive)	0.483 (inactive)	-1.28	0.0727
O=c1n(Cc2cc3c(cc2Cl)OCO3)c(=O)n2n1CC[C@@H]1C(=NOCc3ccccc3)[C@H]3O[C@H]3[C@@H](O)[C@@H]12	-0.0806	-1.61 (inactive)	-0.595 (inactive)	-1.22 (inactive)	0.14 (inactive)	-1.8 (inactive)	-0.485 (inactive)	-0.628 (inactive)	-1.02	-0.0365
CCOC(=O)[C@H](CC(C)C)NC(=O)CCC1CC(OC(=O)NCc2ccc3c(c2)OCO3)CC2(CCCC(COC(=O)NCC3CCCCC3)O2)O1 (stereo not given in full)	0.471	0.105 (inactive)	1.4 (inactive)	-0.19 (inactive)	-0.0326 (inactive)	0.494 (inactive)	0.536 (inactive)	0.0926 (inactive)	1.32	-0.0053
CCC1=NOC(CCC2CC(OC(=O)NCc3cccc4c3OCO4)CC3(CCCC(COC(=O)NCCc4ccccc4OC)O3)O2)C1 (stereo not given)	-0.211	-0.101 (inactive)	0.0125 (inactive)	-0.104 (inactive)	1.43 (inactive)	-0.509 (inactive)	1.13 (inactive)	0.918 (inactive)	0.718	-0.294
CCc1cc2c(nc1CC)CCN(CCC(C)=NO[C@@H](C)c1cn([C@H](CO)Cc3ccccc3)nn1)C2	-0.301	-0.841 (inactive)	-1.79 (inactive)	-1.3 (inactive)	-0.218 (inactive)	0.804 (inactive)	0.294 (inactive)	0.67 (inactive)	0.659	-0.0602
CO[C@@H]1COC(=O)[C@@H](C)NC(=O)CC=C[C@@H](C)[C@H](NS(=O)(=O)c2ccc(C)cc2)COC(=O)[C@H](C)NC(=O)CC=C[C@H]1C	0.63	-0.673 (inactive)	0.416 (inactive)	0.0059 (inactive)	-0.212 (inactive)	-0.489 (inactive)	1.39 (inactive)	0.428 (inactive)	1.08	-0.202
O=C1[C@H]2[C@H]3[C@H](O)[C@H](O)CC(=NOCc4ccccc4)[C@@H]3CC[C@H]2C(=O)N1Cc1ccc2c(c1)OCO2	1.03	-0.419 (inactive)	0.0481 (inactive)	-0.0799 (inactive)	0.07 (inactive)	-0.0921 (inactive)	0.419 (inactive)	0.128 (inactive)	1.01	-0.0377
Cc1ccc(S(=O)(=O)NC(CCc2ccccc2)CC(=O)C(C)(C)C)cc1 (stereo not given)	0.277	-1 (inactive)	-0.146 (inactive)	0.0379 (inactive)	0.143 (inactive)	0.384 (inactive)	0.628 (inactive)	0.274 (inactive)	0.159	-0.195
CON=C[C@@H](C)[C@H](OCc1ccccc1)C(C)C	-0.304	-0.639 (inactive)	0.548 (inactive)	-2.72 (inactive)	0.298 (inactive)	-0.919 (inactive)	-1.29 (inactive)	-2.73 (inactive)	-0.32	-0.409
CCOC(=O)[C@H](Cc1ccccc1)NC(=O)CCC1CC(OC(=O)NCc2ccc3c(c2)OCO3)CC2(CCCC(COC(=O)NCCc3ccccc3OC)O2)O1 (stereo not given in full)	-0.23	0.911 (inactive)	-0.32 (inactive)	0.0964 (inactive)	0.426 (inactive)	0.824 (inactive)	-0.0754 (inactive)	-0.731 (inactive)	0.0481	-0.024
COC(=O)CC=C[C@@H](C)[C@@H](C=NOC[C@H]1O[C@H](c2ccccc2)C=C[C@@H]1Oc1ccc(OC)cc1)NS(=O)(=O)c1ccc(C)cc1	-0.659	0.642 (inactive)	-0.0907 (inactive)	0.0727 (inactive)	-0.0781 (inactive)	0.0674 (inactive)	-1.01 (inactive)	-0.913 (inactive)	-0.189	-0.167
CC(C)(C)N1C(=O)[C@H]2[C@H]3[C@H](O)[C@H](O)CC(=O)[C@@H]3CC[C@H]2C1=O	-0.0291	-0.693 (inactive)	-0.0757 (inactive)	-0.251 (inactive)	0.27 (inactive)	-0.736 (inactive)	-0.268 (inactive)	-0.653 (inactive)	-0.0415	-0.177
CC(C)=CCCC(C)=CCON=C1C[C@@H](O)[C@@H](O)[C@@H]2[C@@H]3C(=O)N(c4cccc(Oc5ccccc5)c4)C(=O)[C@@H]3CC[C@@H]12	0.171	-1.86 (inactive)	0.815 (inactive)	-2.48 (inactive)	0.0001 (inactive)	-0.556 (inactive)	0.615 (inactive)	-0.923 (inactive)	-0.198	0.0368
CO[C@@H]1COC(=O)CC=C[C@H](C)[C@H](OC)COC(=O)[C@H](C)NC(=O)CC=C[C@H]1C	0.774	-0.486 (inactive)	0.978 (inactive)	-0.165 (inactive)	-0.638 (inactive)	-0.363 (inactive)	0.853 (inactive)	-0.0907 (inactive)	0.453	0.0264
CC(CCN1CCCCc2nc(C)c(C)cc21)=NO[C@@H](C)c1cn([C@H](CO)Cc2ccccc2)nn1	-0.841	0.102 (inactive)	-1.85 (inactive)	-1.55 (inactive)	-0.631 (inactive)	0.736 (inactive)	0.882 (inactive)	1.46 (inactive)	-0.483	-0.127
CCOC(=O)[C@H](CC(C)C)NC(=O)CCC1CC(OC(=O)NCc2cccc3ccccc23)CC2(CCCC(COC(=O)NCCOC)O2)O1 (stereo not given in full)	-0.0621	-2.14 (inactive)	1.35 (inactive)	-0.531 (inactive)	0.226 (inactive)	-1.73 (inactive)	0.521 (inactive)	-0.0291 (inactive)	0.986	0.0589
O=C1[C@H]2[C@H]3[C@H](O)[C@H](O)CC(=NOC[C@@H](O)COCc4ccco4)[C@H]3CC[C@H]2C(=O)N1c1ccc(F)cc1F	0.474	-1.89 (inactive)	0.988 (inactive)	-2.54 (inactive)	1.18 (inactive)	-3.71 (inactive)	-0.311 (inactive)	-1.22 (inactive)	-0.374	-0.446
C[C@@H](c1ccccc1)N1C(=O)[C@H]2[C@H]3[C@H](O)[C@H](O)CC(=NOCc4ccccc4)[C@H]3CC[C@H]2C1=O	-0.137	-0.18 (inactive)	-1.03 (inactive)	-0.964 (inactive)	-0.179 (inactive)	0.783 (inactive)	0.273 (inactive)	1.12 (inactive)	0.76	-0.184
CO[C@@H]1C=CCC(=O)N2CCC[C@H]2C(=O)OC[C@@H](C)C(=O)OC[C@H]1C	1.12	-0.62 (inactive)	0.866 (inactive)	0.321 (inactive)	0.659 (inactive)	-0.841 (inactive)	0.947 (inactive)	0.977 (inactive)	0.218	0.104
